In the supplement of paper PMC10849652:
The full data set covers some 7,900 targets. This sample favours those with a hit. About 0.6% of all pairs of compound and target were hits.

Tests used:
Assay in all cases: log2 fold change, soluble protein after heating vs DMSO (PISA); higher = thermal stabilisation; K562 cells, 10 uM, 30 min; active = over 0.2 and 3.5 SD of the protein, either way, in both replicates (recomputed)
[1] = compound: CC[C@@H]1C(=O)N(C)c2cnc(Nc3ccc(C(=O)NC4CCN(C)CC4)cc3OC)nc2N1C1CCCC1
Procedure, shortened: (§1)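 Thermal stability values are relative to control samples and come from duplicates. They are expressed as log2 fold changes. For measurement, K562 cells (2×10^6 cells/mL) received 10 μM compound for 30 min, and aliquots were heated for 3 min over 48°C-58°C, pooled, and extracted at 4°C in PBS with 0.5% NP-40. Soluble protein, the supernatant after 21,000xg for 90 min, was quantified by TMTpro 16plex LC-MS/MS with equalised channel sums.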

[2] = compound: CC[C@@H]1C(=O)N(C)c2cnc(Nc3ccc(C(=O)N[C@H]4CC[C@H](N5CCN(CC6CC6)CC5)CC4)cc3OC)nc2N1C(C)C [volasertib]
Procedure, shortened: as §1

[3] = compound: CC[C@H](C)N1C=C(C2=C(C=C(C=C21)C3=CN=C(C=C3)N4CCNCC4)C(=O)NCC5=C(C=C(NC5=O)C)C)C
Procedure, shortened: as §1

[4] = compound: CC[C@H](C)[C@@H](C(=O)N[C@@H]([C@@H](C)O)C(=O)N[C@@H](CC(C)C)C(=O)[C@]1(CO1)C)NC(=O)[C@H]([C@@H](C)CC)N(C)C(=O)C [epoxomicin]
Procedure, shortened: as §1

[5] = compound: CCn1c(C(=O)N(C2CC2)C2CC2)cc2c3c(ncn3C)c(Nc3cc(C)n(C)n3)nc21
Procedure, shortened: as §1

[6] = compound: CCn1cc(-c2ccnc3[nH]c(-c4cccc(CN(C)C)c4)cc23)c(-c2ccc(NC(=O)N(C)C)cc2)n1
Procedure, shortened: as §1

[7] = compound: CN(C)CC(=O)Nc1ccc2[nH]c(=O)c3ccccc3c2c1
Procedure, shortened: as §1

[8] = compound: CN(CCOC1=CC=C(C=C1)C[C@H]2C(=O)NC(=O)S2)C3=CC=CC=N3 (racemic) [rosiglitazone]
Procedure, shortened: as §1

[9] = compound: CN1C2=C(C3=C1C(=O)N(N=C3)CC4=CC(=CC=C4)N)SC(=C2)S(=O)C
Procedure, shortened: as §1

[10] = compound: CN1CCC(CNc2ccc3ncc(-c4cccc(OC(F)(F)F)c4)n3n2)CC1
Procedure, shortened: as §1

Measured: log2 fold change

ITPRIP (UniProt Q8IWB1)
inactive: [1] -0.037 | [2] -0.148 | [3] -0.012 | [4] -0.019 | [5] -0.016 | [6] 0.031 | [7] 0 | [8] 0.044 | [9] -0.111 | [10] -0.017

MGST1 (UniProt P10620)
inactive: [1] 0.037 | [2] 0.039 | [3] -0.043 | [4] 0.003 | [5] -0.025 | [6] -0.158 | [7] 0.012 | [8] -0.037 | [9] -0.079 | [10] 0.086

KCTD2 (UniProt Q14681)
UniProt Q14681, sequence (Q14681 whole entry, looked up): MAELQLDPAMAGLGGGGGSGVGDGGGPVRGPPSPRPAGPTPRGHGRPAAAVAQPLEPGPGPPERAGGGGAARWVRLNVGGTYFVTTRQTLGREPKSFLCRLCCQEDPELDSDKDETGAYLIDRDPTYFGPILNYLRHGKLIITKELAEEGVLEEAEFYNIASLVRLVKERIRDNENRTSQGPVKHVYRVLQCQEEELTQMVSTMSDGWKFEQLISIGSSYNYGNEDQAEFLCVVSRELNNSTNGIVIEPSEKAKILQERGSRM
inactive: [1] 0.003 | [2] 0.029 | [3] -0.033 | [4] -0.052 | [5] 0.007 | [6] -0.024 | [7] -0.068 | [8] -0.024 | [9] 0.049 | [10] -0.623

MIF (UniProt P14174)
inactive: [1] 0.025 | [2] 0.021 | [3] -0.096 | [5] 0.015 | [6] 0.081 | [7] 0.025 | [8] -0.012 | [9] -0.038 | [10] 0.211
active: [4] 0.454

MEAK7 (UniProt Q6P9B6)
UniProt Q6P9B6, sequence (Q6P9B6 whole entry, looked up): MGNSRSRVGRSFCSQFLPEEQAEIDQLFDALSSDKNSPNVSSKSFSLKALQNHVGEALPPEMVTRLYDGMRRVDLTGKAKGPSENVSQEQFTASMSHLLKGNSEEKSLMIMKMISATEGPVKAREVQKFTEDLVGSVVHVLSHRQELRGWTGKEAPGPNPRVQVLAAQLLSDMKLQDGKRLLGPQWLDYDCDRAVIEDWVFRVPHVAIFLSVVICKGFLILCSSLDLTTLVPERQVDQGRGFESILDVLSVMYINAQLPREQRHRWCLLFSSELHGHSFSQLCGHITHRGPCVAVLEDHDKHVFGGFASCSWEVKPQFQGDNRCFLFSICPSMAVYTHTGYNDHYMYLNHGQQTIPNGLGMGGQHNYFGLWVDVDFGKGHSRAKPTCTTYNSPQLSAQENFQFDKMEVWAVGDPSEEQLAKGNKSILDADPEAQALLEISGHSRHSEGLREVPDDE
inactive: [1] -0.084 | [3] 0.039 | [4] 0.067 | [5] -0.025 | [6] -0.03 | [7] -0.046 | [8] 0.103 | [9] -0.033 | [10] -0.097
active: [2] -0.473

IMMT isoform 2 (UniProt Q16891)
inactive: [1] -0.043 | [2] -0.046 | [3] -0.002 | [4] -0.052 | [5] 0.074 | [6] -0.031 | [7] 0.086 | [8] -0.009 | [9] 0.067 | [10] 0.249

MAP2K7 isoform 4 (UniProt O14733)
UniProt O14733, sequence (O14733 whole entry, looked up): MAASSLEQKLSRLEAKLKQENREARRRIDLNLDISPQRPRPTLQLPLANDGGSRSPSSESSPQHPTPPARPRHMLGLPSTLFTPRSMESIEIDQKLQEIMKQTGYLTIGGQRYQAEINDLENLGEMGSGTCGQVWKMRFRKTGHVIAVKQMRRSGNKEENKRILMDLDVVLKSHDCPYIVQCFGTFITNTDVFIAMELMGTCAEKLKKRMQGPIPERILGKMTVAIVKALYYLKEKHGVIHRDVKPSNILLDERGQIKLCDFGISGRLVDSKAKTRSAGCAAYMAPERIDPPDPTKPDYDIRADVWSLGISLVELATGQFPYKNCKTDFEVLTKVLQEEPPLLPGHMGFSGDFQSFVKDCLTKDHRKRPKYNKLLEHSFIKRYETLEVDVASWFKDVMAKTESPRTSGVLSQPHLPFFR
inactive: [1] -0.026 | [2] -0.005 | [3] 0.022 | [4] 0.07 | [5] 0.017 | [6] -0.086 | [7] -0.017 | [8] 0.033 | [9] -0.065 | [10] -0.15

LMF2 (UniProt Q9BU23)
active: [2] -0.332
inactive: [1] -0.109 | [3] -0.027 | [4] 0 | [5] -0.053 | [6] 0.12 | [7] -0.017 | [8] 0.039 | [9] -0.007 | [10] -0.035

KEAP1 (UniProt Q14145)
active: [2] -0.357
inactive: [1] -0.026 | [3] -0.034 | [4] -0.024 | [5] -0.017 | [6] 0.019 | [7] 0.033 | [8] 0.024 | [9] 0.056 | [10] 0.053

MAP3K4 isoform 2 (UniProt Q9Y6R4)
UniProt Q9Y6R4, sequence (Q9Y6R4 whole entry, looked up): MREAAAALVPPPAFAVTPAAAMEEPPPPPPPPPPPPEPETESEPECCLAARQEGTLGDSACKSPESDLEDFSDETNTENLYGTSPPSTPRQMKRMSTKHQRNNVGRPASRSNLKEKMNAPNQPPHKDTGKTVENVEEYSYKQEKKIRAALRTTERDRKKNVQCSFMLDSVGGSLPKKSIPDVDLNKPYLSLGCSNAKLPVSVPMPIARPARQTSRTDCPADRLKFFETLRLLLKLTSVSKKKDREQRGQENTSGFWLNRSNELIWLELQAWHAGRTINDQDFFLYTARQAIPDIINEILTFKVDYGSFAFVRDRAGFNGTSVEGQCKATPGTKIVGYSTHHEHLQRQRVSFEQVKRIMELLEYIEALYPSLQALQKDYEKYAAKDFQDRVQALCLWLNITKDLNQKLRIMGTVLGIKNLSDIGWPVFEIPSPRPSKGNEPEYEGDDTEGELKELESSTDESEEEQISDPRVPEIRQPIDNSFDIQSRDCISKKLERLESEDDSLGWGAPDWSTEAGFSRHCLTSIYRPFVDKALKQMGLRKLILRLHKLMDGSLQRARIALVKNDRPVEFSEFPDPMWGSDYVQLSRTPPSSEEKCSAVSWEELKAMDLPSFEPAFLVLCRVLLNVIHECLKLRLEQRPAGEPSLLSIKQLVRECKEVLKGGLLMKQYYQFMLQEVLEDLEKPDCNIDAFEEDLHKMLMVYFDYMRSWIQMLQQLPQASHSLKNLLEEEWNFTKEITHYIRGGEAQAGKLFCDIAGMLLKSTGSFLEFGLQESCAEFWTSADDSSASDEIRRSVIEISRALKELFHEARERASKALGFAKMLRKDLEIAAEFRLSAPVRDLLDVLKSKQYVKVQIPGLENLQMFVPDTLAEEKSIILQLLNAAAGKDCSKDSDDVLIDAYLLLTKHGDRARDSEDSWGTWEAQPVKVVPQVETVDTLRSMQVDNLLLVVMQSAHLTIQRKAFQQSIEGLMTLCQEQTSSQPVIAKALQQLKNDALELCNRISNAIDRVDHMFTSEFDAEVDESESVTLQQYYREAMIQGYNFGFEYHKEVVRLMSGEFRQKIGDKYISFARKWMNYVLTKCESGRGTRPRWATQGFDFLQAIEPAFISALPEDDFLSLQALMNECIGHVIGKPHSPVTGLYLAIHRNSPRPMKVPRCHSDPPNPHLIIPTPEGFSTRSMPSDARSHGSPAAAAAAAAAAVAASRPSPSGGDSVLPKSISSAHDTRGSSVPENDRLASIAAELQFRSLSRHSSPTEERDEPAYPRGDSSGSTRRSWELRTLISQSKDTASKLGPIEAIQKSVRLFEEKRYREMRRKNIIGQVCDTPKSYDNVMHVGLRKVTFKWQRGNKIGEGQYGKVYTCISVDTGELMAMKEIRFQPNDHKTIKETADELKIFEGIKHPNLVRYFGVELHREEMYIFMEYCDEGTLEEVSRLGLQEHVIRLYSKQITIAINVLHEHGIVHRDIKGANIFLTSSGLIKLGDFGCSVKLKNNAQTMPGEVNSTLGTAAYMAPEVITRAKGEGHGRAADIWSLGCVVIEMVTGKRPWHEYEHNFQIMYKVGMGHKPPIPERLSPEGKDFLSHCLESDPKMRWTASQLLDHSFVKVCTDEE
inactive: [1] 0.141 | [3] -0.013 | [4] 0.007 | [5] 0 | [7] 0.013 | [8] 0.018 | [9] -0.018 | [10] 0.024
active: [2] 0.398 | [6] -0.519

LUC7L3 (UniProt O95232)
UniProt O95232, sequence (O95232 whole entry, looked up): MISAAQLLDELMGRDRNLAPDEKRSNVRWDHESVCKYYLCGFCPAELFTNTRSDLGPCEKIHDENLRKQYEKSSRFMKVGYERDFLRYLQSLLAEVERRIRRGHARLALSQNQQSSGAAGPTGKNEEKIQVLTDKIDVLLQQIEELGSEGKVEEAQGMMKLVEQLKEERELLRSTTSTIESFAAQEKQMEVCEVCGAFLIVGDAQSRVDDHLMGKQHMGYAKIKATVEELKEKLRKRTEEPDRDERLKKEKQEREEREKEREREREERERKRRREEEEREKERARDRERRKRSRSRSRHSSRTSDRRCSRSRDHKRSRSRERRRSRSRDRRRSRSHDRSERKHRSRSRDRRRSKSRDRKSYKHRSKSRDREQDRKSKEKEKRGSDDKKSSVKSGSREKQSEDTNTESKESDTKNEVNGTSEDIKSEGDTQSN
inactive: [1] -0.057 | [2] -0.185 | [3] 0.027 | [4] 0.005 | [5] -0.025 | [6] 0 | [7] -0.031 | [8] 0.004 | [9] -0.009 | [10] -0.074

MAPKAPK5 (UniProt Q8IW41)
inactive: [1] 0.009 | [2] -0.007 | [3] -0.023 | [4] 0.045 | [5] -0.092 | [6] -0.132 | [7] -0.123 | [8] -0.046 | [9] -0.112 | [10] -0.033

KNTC1 (UniProt P50748)
inactive: [1] -0.255 | [3] 0.022 | [4] 0.016 | [5] -0.015 | [6] -0.007 | [7] 0.037 | [8] 0.044 | [9] 0.027 | [10] -0.219
active: [2] -0.504

MFN2 (UniProt O95140)
inactive: [1] -0.1 | [2] -0.23 | [3] 0.011 | [4] 0.047 | [5] -0.004 | [6] 0.011 | [7] 0.009 | [8] 0.03 | [9] -0.011 | [10] -0.213

MIER1 isoform 12 (UniProt Q8N108)
UniProt Q8N108, sequence (Q8N108 whole entry, looked up): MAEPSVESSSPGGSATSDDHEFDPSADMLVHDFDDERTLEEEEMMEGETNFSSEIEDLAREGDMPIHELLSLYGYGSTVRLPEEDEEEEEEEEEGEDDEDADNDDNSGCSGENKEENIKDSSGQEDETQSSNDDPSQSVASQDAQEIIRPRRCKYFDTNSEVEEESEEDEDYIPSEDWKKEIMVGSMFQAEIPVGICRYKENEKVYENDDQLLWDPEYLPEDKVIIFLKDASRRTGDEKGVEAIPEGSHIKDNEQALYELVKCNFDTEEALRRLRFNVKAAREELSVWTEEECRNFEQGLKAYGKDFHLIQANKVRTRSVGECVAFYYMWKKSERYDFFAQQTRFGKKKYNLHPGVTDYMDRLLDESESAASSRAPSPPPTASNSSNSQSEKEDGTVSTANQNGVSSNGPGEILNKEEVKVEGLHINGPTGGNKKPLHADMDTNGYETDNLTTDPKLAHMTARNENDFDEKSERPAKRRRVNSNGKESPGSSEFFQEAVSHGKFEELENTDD
inactive: [1] -0.032 | [2] -0.102 | [3] 0.066 | [4] 0.02 | [5] -0.039 | [6] -0.095 | [7] -0.033 | [8] -0.027 | [9] -0.077 | [10] -0.107

IL10RB (UniProt Q08334)
UniProt Q08334, sequence (Q08334 whole entry, looked up): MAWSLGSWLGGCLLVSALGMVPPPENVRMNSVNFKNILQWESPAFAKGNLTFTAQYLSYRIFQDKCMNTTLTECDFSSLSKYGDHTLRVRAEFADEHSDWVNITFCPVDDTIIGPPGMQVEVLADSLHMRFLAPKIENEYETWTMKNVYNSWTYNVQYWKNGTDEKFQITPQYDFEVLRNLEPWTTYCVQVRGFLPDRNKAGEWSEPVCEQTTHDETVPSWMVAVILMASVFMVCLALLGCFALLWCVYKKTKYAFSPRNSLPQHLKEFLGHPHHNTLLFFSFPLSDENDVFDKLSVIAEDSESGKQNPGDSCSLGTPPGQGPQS
inactive: [1] 0.045 | [2] -0.086 | [3] 0.05 | [4] 0.056 | [5] -0.089 | [6] -0.247 | [7] -0.018 | [8] 0.087 | [9] 0.007 | [10] 0.084

MIEN1 (UniProt Q9BRT3)
inactive: [1] 0.055 | [2] -0.047 | [3] -0.02 | [4] 0.008 | [5] 0.045 | [6] 0.029 | [7] 0.181 | [8] -0.007 | [9] 0.008
active: [10] 0.284

IRF3 (UniProt Q14653)
inactive: [1] -0.05 | [2] -0.1 | [3] -0.052 | [4] -0.035 | [5] -0.02 | [6] -0.037 | [7] 0.018 | [8] 0.024 | [9] -0.024 | [10] -0.045

IRF2BPL (UniProt Q9H1B7)
inactive: [1] 0.01 | [2] -0.043 | [3] -0.012 | [4] 0.108 | [5] -0.042 | [6] -0.023 | [7] 0.036 | [8] 0.067 | [9] -0.068 | [10] -0.018

KIF2C (UniProt Q99661)
active: [2] -0.357
inactive: [1] -0.037 | [3] 0.084 | [4] 0.019 | [5] -0.042 | [6] -0.063 | [7] 0.09 | [8] 0.057 | [9] 0.003 | [10] -0.06

KIF13A (UniProt Q9H1H9)
inactive: [1] 0.007 | [2] -0.041 | [3] -0.003 | [4] 0.004 | [5] -0.05 | [6] -0.068 | [7] -0.026 | [8] 0.068 | [9] -0.012 | [10] 0.039

MAGOHB (UniProt Q96A72)
inactive: [1] -0.046 | [2] -0.096 | [3] 0.014 | [4] 0.007 | [5] -0.041 | [6] 0.003 | [7] 0.013 | [8] 0.017 | [9] -0.039 | [10] 0.023

MED16 (UniProt Q9Y2X0)
inactive: [1] 0.128 | [2] 0.101 | [3] 0.004 | [4] -0.262 | [5] -0.002 | [6] 0.031 | [7] 0.086 | [8] 0.05 | [9] 0.087 | [10] 0.06

LMNA (UniProt P02545)
inactive: [1] 0.008 | [2] -0.15 | [3] 0.01 | [4] -0.014 | [5] -0.022 | [6] 0.057 | [7] 0.009 | [8] -0.025 | [9] -0.006 | [10] 0

MDN1 (UniProt Q9NU22)
active: [2] -0.334 | [10] -0.287
inactive: [1] -0.109 | [3] 0.093 | [4] 0.006 | [5] -0.119 | [6] -0.076 | [7] 0.031 | [8] 0.08 | [9] -0.027

LAMP2 (UniProt P13473)
UniProt P13473, sequence (P13473 whole entry, looked up): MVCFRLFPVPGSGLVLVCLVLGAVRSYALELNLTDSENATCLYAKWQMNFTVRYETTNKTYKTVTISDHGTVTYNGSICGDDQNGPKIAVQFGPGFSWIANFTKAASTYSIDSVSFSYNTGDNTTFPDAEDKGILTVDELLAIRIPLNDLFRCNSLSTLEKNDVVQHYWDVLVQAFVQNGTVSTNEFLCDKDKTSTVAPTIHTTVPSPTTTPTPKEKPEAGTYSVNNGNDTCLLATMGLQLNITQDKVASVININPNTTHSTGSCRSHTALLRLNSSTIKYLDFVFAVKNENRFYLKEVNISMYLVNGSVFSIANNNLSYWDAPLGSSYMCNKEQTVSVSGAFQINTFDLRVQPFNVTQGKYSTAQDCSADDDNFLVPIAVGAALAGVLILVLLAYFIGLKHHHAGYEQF
inactive: [1] 0.018 | [2] 0.069 | [3] -0.023 | [4] 0.083 | [5] -0.009 | [6] 0.019 | [7] 0.059 | [8] 0.007 | [9] -0.016 | [10] -0.032

MCCC2 (UniProt Q9HCC0)
UniProt Q9HCC0, sequence (Q9HCC0 whole entry, looked up): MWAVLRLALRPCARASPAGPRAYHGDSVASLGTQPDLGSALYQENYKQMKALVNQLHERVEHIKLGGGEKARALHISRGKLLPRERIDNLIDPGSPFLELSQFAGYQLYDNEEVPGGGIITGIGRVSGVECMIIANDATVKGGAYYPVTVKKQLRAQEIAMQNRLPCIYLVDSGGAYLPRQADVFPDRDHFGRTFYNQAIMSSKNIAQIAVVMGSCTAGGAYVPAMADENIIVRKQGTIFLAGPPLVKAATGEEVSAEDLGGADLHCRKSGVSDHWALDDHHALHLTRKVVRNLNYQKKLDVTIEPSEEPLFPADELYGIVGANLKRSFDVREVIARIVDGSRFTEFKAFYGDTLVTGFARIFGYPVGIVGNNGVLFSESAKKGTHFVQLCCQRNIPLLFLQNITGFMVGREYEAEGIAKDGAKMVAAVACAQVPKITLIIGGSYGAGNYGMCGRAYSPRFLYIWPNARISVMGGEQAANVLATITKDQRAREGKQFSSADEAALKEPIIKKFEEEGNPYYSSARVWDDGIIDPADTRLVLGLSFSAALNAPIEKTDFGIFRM
inactive: [1] 0.003 | [2] 0.038 | [3] -0.032 | [4] -0.018 | [5] -0.007 | [6] -0.013 | [7] 0.003 | [8] 0.012 | [9] -0.031 | [10] 0.027

IMMT isoform 4 (UniProt Q16891)
inactive: [1] -0.131 | [2] -0.099 | [3] 0.013 | [4] 0.035 | [5] 0.015 | [6] -0.004 | [7] 0.002 | [8] 0.002 | [9] -0.047
active: [10] -0.325

LSS (UniProt P48449)
active: [2] 0.719
inactive: [1] 0.024 | [3] 0.074 | [4] 0.129 | [5] -0.056 | [6] -0.024 | [7] 0.055 | [8] 0.077 | [9] -0.025 | [10] 0.384

LDAH isoform 2 (UniProt Q9H6V9)
inactive: [1] -0.062 | [3] 0.007 | [4] -0.052 | [5] -0.011 | [6] -0.148 | [7] 0.049 | [8] -0.031 | [9] -0.137
active: [2] -0.374 | [10] -0.688
